In PubChem BioAssay (NCATS):
Values joined by “and” are separate entries in the source; they are usually repeats but may differ in a detail not shown here. Equal entries are not always repeated. Inconclusive results are not listed. Values without a mark were called inactive. Active and inactive are the calls of the source. Calls come from the whole dose curve; as a rule, active = well fitted curve in the direction sought with a large enough effect; inconclusive = small, poorly fitted or top-dose-only effect, or another doubt; inactive = no such curve, though single readings can be large or run the other way.

Experiment: qHTS Assay for Identifying Gametocytocidal Compounds (AID 743244);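 for max response: actives lower the fluorescent signal which means gametocytes are killed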
Conditions: P. falciparum 3D7 stage III-V gametocytes, alamarBlue, 72 h; max response: stronger effect = lower value
From the text: Malaria cases and deaths have dropped 50% in 29 countries since 2000 due to the combined effects of long-lasting insecticidal bednets, indoor residual spraying, and artemisinin-based combination therapies (ACTs). This success has raised hopes for malaria eradication and consequently stimulated interest in developing new reagents that block gametocyte transmission such as novel and safe gametocytocidal drugs. However, previous drug development efforts have focused primarily on the asexual parasites that cause symptoms, but not malaria transmission. Consequently, patients can remain infectious for weeks after the clearance of asexual parasites and clinical symptoms. To be transmitted from person to person via a mosquito, the parasites must switch from asexual to sexual development and produce male and female gametocytes. Malaria gametocytes consist of five stages (I, II, III, IV and V). The late stage gametocytes (III, IV and V) are difficult to be cultured in vitro and the long lifespan of mature gametocytes allows them being transmitted from host to mosquitoes unless they are completely eliminated by gametocytocidal agents. To identify gametocytocidal compounds which are capable of killing late stage P. falciparum gametocytes, a high throughput gametocyte viability assay was employed. This assay uses oxidoreduction indicator, alamarBlue, as a general measure of metabolic activity of gametocytes. Within live cells, the nonfluorescent resazurin is reduced to resorufin, a bright red fluorescence dye. Fluorescence decreases upon treatment of gametocytocidal compounds. P. falciparum gametocyte (3D7 strain) was used in this study.
The 1536-well gametocycidal viability assay was based on the previous method of Tanaka et al. Stage III-V gametocytes were tested against three compound libraries, including 4265 compounds from NCGC pharmaceutical collection, 400 from Malaria Box library, and 550 from an internal collection of kinase inhibitors. Briefly, 2.5 ul/well incomplete medium was dispensed into each well of 1,536-well plates using the Multidrop Combi followed by 23 nl compound transferring using the NX-TR Pintool (WAKO Scientific Solutions, San Diego, CA). Then, 2.5 ul/well of gametocytes was dispensed with a seeding density of 20,000 cells/well using the Multidrop Combi. The assay plates were incubated for 72 h at 37C with 5% CO2. After addition of 5 ul/well of 2X AlamarBlue dye (Life Technologies, cat. no. DAL1100), the plates were incubated for 24 h at 37C with 5% CO2 and then were read in a fluorescence detection mode (Ex = 525 nm, Em = 598 nm) on a ViewLux plate reader (PerkinElmer).
% is set by controls: 0 for no effect and ±100 for the full control effect; potency is the fitted concentration of half-maximal effect.

| SMILES | max response | Potency |
| --- | --- | --- |
| C[C@]1(O)CC[C@H]2[C@@H]3CCC4=CC(=O)CC[C@]4(C)[C@@]3(F)[C@@H](O)C[C@@]21C | 8.13% | – |
| CN1C(=O)CC(=O)N(c2ccccc2)c2cc(Cl)ccc21 | 16.1% | – |
| COc1c2c(cc3c1OCO3)CCN(C)C2 | 7.33% | – |
| CC(C)c1c(CN(C)C(C)Cc2ccccc2)n(C)n(-c2ccccc2)c1=O (stereo not given) | 12.8% | – |
| C[N+]1(CCF)[C@@H]2CC[C@H]1CC(OC(=O)C(O)(c1ccccc1)c1ccccc1)C2 (stereo not given in full) | 7.34% | – |
| C[C@@H](N)[C@@H](O)c1ccccc1 | 12.7% | – |
| COP(=S)(OC)Oc1ccc(SC)c(C)c1 | -2.21% | – |
| CCOc1ccc(NS(=O)(=O)c2ccc(N)cc2)nn1 | 42.3% | – |
| CN1C(=O)CCS(=O)(=O)C1c1ccc(Cl)cc1 (stereo not given) | -2.23% and 6.27% | – |
| Nc1ccccc1 | -6% | – |
| COc1cccc(C(=O)CCN[C@@H](C)[C@H](O)c2ccccc2)c1 | – | 31.6 µM (active) |
| CCC1(c2ccccc2)C(=O)N(COC)C(=O)N(COC)C1=O | -2.08% | – |
| C[C@]12CCC(=O)C=C1CC[C@@H]1[C@@H]2CC[C@@]2(C)[C@H]1CC[C@]2(C)O | -12% and -18.1% | – |
| CCC(C)(C)c1ccc(O)cc1 | 15.1% | – |
| Cc1nnc2n1-c1ccc(Cl)cc1C(c1ccccc1)=NC2 | 35.3% | – |
| COP(=S)(OC)Oc1ccc(S(=O)(=O)N(C)C)cc1 | 17.5% | – |
| CC(Cc1ccccc1)NCCn1cnc2c1c(=O)n(C)c(=O)n2C (stereo not given) | -2.49% | – |
| CCN(CC)C(=O)[C@@H]1C=C2c3cccc4[nH]cc(c34)C[C@H]2N(C)C1 | – | 63.1 µM (active) |
| CN1C(=O)COc2c(C(=O)NC3CN4CCC3CC4)cc(Cl)cc21 (stereo not given) | 4.3% | – |
| COC(=O)[C@@H](N)CCCN/C(N)=N/[N+](=O)[O-] | -0.272% | – |

| SMILES | max response | Potency |
| --- | --- | --- |
| CN(C)CCc1c[nH]c2cccc(OP(=O)(O)O)c12 | 13% | – |
| c1ccc2c(c1)sc1ccccc12 | 5.76% | – |
| Clc1ccc2c(c1)C(c1ccccc1)=NCc1nncn1-2 | 5.88% | – |
| C[C@H](N)C(=O)c1ccccc1 | 39.4% and -13% | – |
| O=C1Nc2ccc(Cl)cc2C(c2ccccc2Cl)=NC1O (stereo not given) | 16.1% | – |
| CN1C(=O)C(O)N=C(c2ccccc2)c2cc(Cl)ccc21 (stereo not given) | 6.95% | – |
| O=c1oc2ccccc2c(O)c1Cc1c(O)c2ccccc2oc1=O | 2.96% | – |
| O=C(O)c1ccccc1S | 58.9% | – |
| COc1ccc2c(c1)C13CCCC[C@@H]1C(C2)N(C)CC3 (stereo not given in full) | 7.6% | – |
| Oc1ccc(Cl)cc1 | -8.53% | – |
| O=C1OC(c2ccc(O)c(S(=O)(=O)O)c2)(c2ccc(O)c(S(=O)(=O)O)c2)c2c(Br)c(Br)c(Br)c(Br)c21 | 21% | – |
| C[C@]12CCC(=O)C=C1CC[C@@H]1[C@@H]2CC[C@]2(C)C(=O)CC[C@@H]12 | 5.73% | – |
| C#C[C@]1(O)CC[C@H]2[C@@H]3CCC4=CC(=O)CC[C@]4(C)[C@H]3CC[C@@]21C | 15.4% and 2.46% | – |
| NC(=O)CS(=O)C(c1ccccc1)c1ccccc1 (stereo not given) | -2.53% | – |
| CCN(CCO)CCn1c(Cc2ccccc2)nc2c1c(=O)n(C)c(=O)n2C | 2.54% | – |
| CN1CC[C@]23c4c5ccc(O)c4O[C@H]2[C@@H](O)CC[C@H]3[C@H]1C5 | 10.1% | – |
| CCN[C@H](C)Cc1cccc(C(F)(F)F)c1 | 16.7% | – |
| CC(=O)OCC1=C(C(=O)O)N2C(=O)[C@@H](N)[C@H]2SC1 | -3.04% | – |
| COc1cc(OC)c(OC)cc1C=O | 4.65% | – |
| CNC(C)(C)Cc1ccccc1 | 20.1% | – |
